MgrA DNA FP = alters Staphylococcus aureus MgrA binding to DNA; fluorescence polarization; inhibition, % (no concentration beside the values); hit rate 0.13% among 84,000; in the data active = inhibition above about 30%, passing the limit was not always enough;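 also: 0% = protein plus DNA without compound and 100% = DNA alone without protein; higher means less MgrA bound to DNA so lower polarization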
Starred values were filed as active, the others as inactive. The entries come from a sample that favours hits as a whole.

SMILES | MgrA DNA FP
Cc1ccccc1C(=O)Oc1c(-c2ccco2)oc2ccccc2c1=O | -0.2
CC1(C)CC(=O)C2=C(C1)NC1=C(C(=O)CC(C)(C)C1)C2c1cccs1 | 2.7
O=C(O)c1cccc(-c2ccc(/C=c3/sc4nc5ccccc5n4c3=O)o2)c1 | 43.8*
COC(=O)N1c2ccccc2C=CC1C#N (stereo not drawn) | 2.1
O=C(O)CCN1C(=O)/C(=C/c2ccco2)SC1=S | 51.4*
O=C(/C=C/c1ccccc1)NC(=S)N1CCCCC1 | -5.9
C(=C\c1ccccc1)/CN1CCNCC1 | -0.4
CN(C)Cc1ccccc1C(O)c1ccccc1 (stereo not drawn) | -0.2
CCOc1cc2c3c(c1)c(C1=NC(=S)NC1=O)c(O)n3C(C)(C)CC2C (stereo not drawn) | 0.8
CC(=NCc1ccc2c(c1)OCO2)c1ccccc1O | -2.2
COC(=O)COc1ccc(/C=C2\C(=O)NC(=S)N(c3ccccc3)C2=O)cc1OC | 8.1
C=Cc1c(C)/c2[n-]/c1=C\c1[n-]c(c(CC)c1C)/C=c1\[n-]c3c(c1C)C(=O)C(C(=O)[O-])C=3c1[n-]c(c(C)c1CCC(=O)[O-])\C=2.[Cu].[Na+].[Na+] (stereo not drawn) | 88.0*
Cc1c(C(=O)NC2CCN(Cc3ccccc3)CC2)cnn1-c1ccc(Cl)cc1 | -1.8
O=C(Nc1ccc(N2CCOCC2)cc1)Nc1ccc2nc(-c3ccco3)c(-c3ccco3)nc2c1 | 2.4
Cc1cc(C)n(-c2ccc(C(=O)O)cc2)n1 | -0.5
CCn1c(=O)c(C(=O)Nc2ccc(Cl)cn2)c(O)c2ccccc21 | 0.8
CC(C)(C(=O)Nc1ccc2c(c1)OCO2)C(=O)Nc1ccc2c(c1)OCO2 | 1.4
N#C/C(=C\C=C\c1ccco1)C(N)=S | 99.9*
COC(=O)c1ccc2c3c(cccc13)CC2 | 0.3
COc1cc(/C=C2\C(=O)NC(=O)N(c3ccc(Cl)cc3)C2=O)ccc1OCC(=O)O | 0.6
CC1=NN(c2cccc(C(=O)O)c2)C(=O)/C1=C\c1ccc(-c2ccc(Cl)c(C(=O)O)c2)o1 | 8.0
COc1ccc(-c2ccc(/C=c3\sc4nc5ccccc5n4c3=O)o2)c([N+](=O)[O-])c1 | -0.3
O=C(NCCSCc1ccco1)Nc1cc(Cl)cc(Cl)c1 | 0.3
O=S1(=O)c2cccc3cccc(c23)N1Cc1cccc(C(F)(F)F)c1 | -0.7
Cc1ccc(S(=O)(=O)N=S(C)(C)=O)cc1 | -1.9
SMILES | MgrA DNA FP
COc1ccc(NC(=O)/C(C#N)=C/C=C/c2ccco2)cc1 | 1.6
O=C(O)C1Nc2c(I)cccc2C2C=CCC12 (stereo not drawn) | 101.3*
O=C(CCCC(=O)OC1CCCC1)OC1CCCC1 | -0.2
CC1=NN(c2cccc(C(=O)O)c2)C(=O)/C1=C\c1ccc(-c2cc([N+](=O)[O-])ccc2C)o1 | 1.9
COC(=O)c1ccc2c(c1)C(=O)/C(=C/c1ccc(C)o1)O2 | 4.0
COCCOc1ccccc1NC(=S)NNC(=O)c1ccc([N+](=O)[O-])cc1 | 2.6
O=C(c1ccco1)N1CCCN(C(=O)c2ccco2)CC1 | 1.4
CN(C)Cc1cc(O)c(CN(C)C)cc1O | 54.6*
O=C(CCN1C(=O)C2CC=CCC2C1=O)NCc1ccccc1 (stereo not drawn) | 2.0
CC(C)(C)C(=O)C1C2C3COC(O3)C(=O)C2C2C=Cc3ccccc3N21 (stereo not drawn) | 41.5*
COc1ccc(N2C(=O)NC(=O)/C(=C/c3ccc(OCCBr)cc3)C2=O)cc1 | 9.3
CCOc1cc(/C=C/c2ccccc2OC)cc(=O)c2c(C)oc(C)c12 | -0.1
COc1cc(/C=C2\CCc3ccccc3C2=O)cc(OC)c1OC | -2.0
O=C(O)CC(c1ccsc1)n1cccc1 (stereo not drawn) | 0.1
CC(C)c1cc2cc(/C=C/C(=O)O)c(O)cc2o1 | 60.4*
COC(=O)c1ccsc1N | 70.7*
CN(C)c1cccc(C(=O)OCC(=O)NC2CCCCC2)c1 | 0.9
CCOc1ccc2nc3c(c(C(=O)O)c2c1)CCCC3 | 1.9
CC(C)NC(=O)c1cnn2c(C(F)F)cc(-c3ccccc3)nc12 | 1.1
CCOC(=O)C[N+](C)(C)Cc1ccccc1 | -8.0
COc1ccc2c(CNCCc3ccccc3OC)c(C(=O)O)n(C)c2c1 | -1.3
CC(C)c1ccc(/C=C/C(=O)O)cc1 | -0.3
Cc1ccc(-c2ccc(/C=c3\sc4nc5ccccc5n4c3=O)o2)c(Br)c1 | -3.0
CC1=NN(c2cccc(C(=O)O)c2)C(=O)/C1=C/c1ccc(-c2cccc(Cl)c2C)o1 | 96.0*
O=c1c2ccccc2c2ccccc2c(=O)n1Cc1cccnc1 | 2.5
SMILES | MgrA DNA FP
O=C1c2cccc3cc([N+](=O)[O-])cc(c23)C(=O)N1Cc1ccncc1 | -1.2
O=C(NCCCN1CCN(Cc2c(F)cccc2Cl)CC1)c1cccc(C(F)(F)F)c1 | -0.7
NC(CO)C(=O)N/N=C/c1ccc(O)c(O)c1O (stereo not drawn) | 62.4*
CCC(C)NS(=O)(=O)c1ccc(-n2cccn2)cc1 (stereo not drawn) | 1.8
CN(C)CCNC(=O)c1c(O)c2c(n(C3CC3)c1=O)CCCC2 | -3.5
O=C1NC(=S)N(c2ccccc2)C(=O)/C1=C\c1ccoc1 | 75.5*
COC(=O)c1ccc(NC(=O)CSc2nnc(-c3ccccc3Cl)n2N)cc1 | 2.6
CCOC(=O)c1c(C=O)oc2c(C)cc(OC(=O)c3cccc(C)c3)c(Br)c12 | -1.1
CCCCOc1ccc(C(=O)Oc2cc(C(=O)OC)nn2C)cc1 | -0.2
FC(F)(F)c1ccc2nccnc2c1 | -0.6
COc1ccc(C(=O)CC(=O)Nc2ccccc2)cc1OC | -1.6
COC(=O)c1sccc1O | -0.5
CN(Cc1ccccc1)Cc1ccccc1O | 0.2
O=C1c2cccc3c([N+](=O)[O-])ccc(c23)C(=O)N1Cc1cccnc1 | 60.5*
O=C(c1cccc2c1NC(c1ccc(Br)cc1)C1CC=CC21)N1CCOCC1 (stereo not drawn) | 1.2
CCCNC(=O)C1CCN(C(=O)c2ccccc2Cl)CC1 | -2.0
COc1ccc(C2CC(=O)C3=C(C2)NC(C)=C(C(=O)OCCOc2ccccc2)C3c2cccc(O)c2)cc1 (stereo not drawn) | 3.1
O=C1C=CC(=O)C(Sc2nnnn2-c2ccccc2)=C1 | 74.9*
COC(=O)c1ccc([C@@H]2Nc3c(C)cccc3[C@@H]3C=CC[C@@H]32)cc1 | 0.4
Cc1cc(N)c2ccccc2[n+]1CCCCCCCCCC[n+]1c(C)cc(N)c2ccccc21 | 55.1*
NC(CO)C(=O)NNCc1ccc(O)c(O)c1O (stereo not drawn) | 5.7
CCCc1cnc(N2CCCN(S(=O)(=O)c3ccc(C)cc3)CC2)nc1 | 0.1
CC(C)(C)c1csc(N)c1C#N | -2.0
N#CCc1ccc(N=Cc2cc(Br)ccc2O)cc1 | 0.7
Cc1cc(-c2ccccc2N)nc2ccccc12 | -3.7
SMILES | MgrA DNA FP
NC(=O)CCNC(=O)C(c1ccccc1)c1ccccc1 | 0.1
CC1(C)CC(=O)C2=C(C1)OC(c1cccs1)C(C#N)=C2N (stereo not drawn) | 98.5*
Cc1ccc(-c2cc(C(=O)Nc3c(C)n(C)n(-c4ccccc4)c3=O)c3ccccc3n2)o1 | -0.1
Cc1ccc(S(=O)(=O)N=C2C=CC(=O)C=C2)cc1 | 48.4*
COc1cc(/C=C2\SC(=Nc3ccc4c(c3)OCO4)N(c3ccc4c(c3)OCO4)C2=O)ccc1O | 0.9
O=C1CCC(=O)N1CC(O)CCOc1ccc(OCCC(O)CN2C(=O)CCC2=O)cc1 (stereo not drawn) | 0.0
Cc1ccc(Cl)cc1NC(=O)Cc1nn(C)c(=O)c2ccccc12 | -1.5

Bioassay records (PubChem BioAssay)
